Laboratory results as given in the supplement of paper PMC7801607.

System: Plasmodium berghei ANKA liver stage in HepG2-A16-CD81
Assay: % inhibition of liver stage parasite viability (luciferase); higher = more inhibition
Conditions: 5 µM; 48 h
Method: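 Single-concentration screen of the MMV Pandemic Response Box. P. falciparum NF54 asexual blood stages: pLDH assay, 72 h at 37 °C, 2 and 20 µM, n=2. Stage IV/V gametocytes (NF54): luciferase reporter (NF54-Pfs16-GFP-Luc, 48 h), ATP bioluminescence (24 h) and PrestoBlue (48 h) at 1 and 5 µM, n=1. P. berghei liver stage (luciferase in HepG2-A16-CD81, 48 h post infection) at 5 µM, n=4. All normalised to DMSO and kill controls as % inhibition.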

| Structure (SMILES) | % inhibition of liver stage parasite viability |
| --- | --- |
| Cc1ncc([N+](=O)[O-])n1CC(O)CN1CCOCC1 (stereo not given) | 25.3% |
| Cc1[nH]c2ccccc2c1CC(=O)N[C@@H](Cc1ccccc1)C(=O)N(C)c1ccccc1 | 8.84% |
| O=[N+]([O-])c1cn2c(n1)OC[C@@H](OCc1ccc(OC(F)(F)F)cc1)C2 | 31.5% |
| O=C1[C@H](CC[C@H](O)c2ccc(F)cc2)[C@@H](c2ccc(O)cc2)N1c1ccc(F)cc1 | 27.4% |
| CC(C)Nc1ncnc2c1cnn2-c1ccc(Cl)cc1 | 43.2% |
| Oc1ccc(NCc2ccccc2OCc2ccccc2)cc1 | 25.2% |
| NC(=S)N/N=C/c1ncccc1N | 63.5% |
| CO[C@@]1(NC(=O)Cc2cccs2)C(=O)N2C(C(=O)O)=C(COC(N)=O)CS[C@@H]21 | 11.5% |
| Nc1cc(N)c2nc(-c3ccccc3)c(Nc3ccc(F)cc3)nc2c1 | 43.9% |
| COc1cc(C2C3=C(CC(C)(C)CC3=O)Nc3ccccc3N2C(C)=O)ccc1OCc1ccccc1 (stereo not given) | 25.5% |
| O=C(NCCN1CCCCC1)c1cccc(C(F)(F)F)c1 | 20.2% |
| O=C(O)COc1cccc2c1CC[C@](O)(COC(=O)N(c1ccccc1)c1ccccc1)C2 | 13.6% |
| C=C[C@]1(C)C[C@@H](OC(=O)CS[C@@H]2C[C@H]3CC[C@@H](C2)N3C)[C@]2(C)[C@H](C)CC[C@]3(CCC(=O)[C@H]32)[C@@H](C)[C@@H]1O | 53% |
| O=c1nc(N2CCN(CC3CCCCC3)CC2)sc2c([N+](=O)[O-])cc(C(F)(F)F)cc12 | 33.1% |
| O=S(=O)(NCB(O)O)c1cc2c(Cl)ccc(Cl)c2s1 | -37.4% |
| CCCCCOc1ccc(/C=C2\Oc3c(ccc(O)c3O)C2=O)c(O)c1 | 15.2% |
| COc1cc(Cc2cnc(N)nc2N)c2c(c1OC)OC(C1CC1)C=C2 (stereo not given) | 56.5% |
| CCc1nc(N)nc(N)c1C#CC(C)c1cc(OC)cc(-c2ccncc2)c1 (stereo not given) | 70.2% |
| C[C@@H](NC(=O)c1cccc(-c2c[nH]c(-c3cc4ccccc4cn3)n2)c1)c1ccc(F)cc1 | 29.1% |
| Cc1[nH]c2ccccc2c1CCNCc1ccc(/C=C/C(=O)NO)cc1 | 72.8% |

| Structure (SMILES) | % inhibition of liver stage parasite viability |
| --- | --- |
| O=P(O)(O)C(CCCc1cccc(Oc2ccccc2)c1)S(=O)(=O)O (stereo not given) | 9.62% |
| COC(=O)Nc1nc2c(C)cccc2[nH]1 | 3.06% |
| NC(=O)c1[nH]c2ccc(S(N)(=O)=O)cc2c1-c1ccccc1 | 21.9% |
| CC(C)/N=c1\cc2n(-c3ccc(Cl)cc3)c3ccccc3nc-2cc1Nc1ccc(Cl)cc1 | 59.4% |
| CN1c2ccc(Cl)cc2N(c2ccccc2)C(=O)c2cn(Cc3ccc(CN4CCOCC4)cc3)nc21 | 38.6% |
| O=c1ccc2ncc(=O)n3c2n1CC3CN1CCC(NCc2cc3c(cn2)OCCC3)CC1 (stereo not given) | 23.7% |
| COc1cc(C(C(=O)NC2CCCCC2)N(C(=O)Cc2c[nH]c3ccccc23)c2ccc(C(C)C)cc2)cc(OC)c1OC (stereo not given) | 18.7% |
| Cc1cc(C)n(O)c(=O)c1 | 15.5% |
| O=C(Cc1ccccc1F)Nc1nc2ccccc2[nH]1 | -7.69% |
| COc1cc(Cc2cc(N)nc(N)n2)cc(OC)c1OC | 81.6% |
| CCc1nc2ccccn2c1C(=O)NCc1ccccc1 | 25.4% |
| O=C(NCc1cccc2ccccc12)c1cccs1 | -19.8% |
| CN(C)c1[nH]c(=O)ncc1F | 26.1% |
| N#CCN1C(=O)COc2cc(F)c(N3C(=O)c4ccccc4C3=O)cc21 | 14.6% |
| Cc1cc(Nc2ccc(F)cc2)nc(SCc2nc3ccccc3[nH]2)n1 | 25.6% |
| CN1CCN(c2ccc3[nH]c(-c4ccc5[nH]c(-c6ccc(O)cc6)nc5c4)nc3c2)CC1 | -6.69% |
| COc1ccc(SCC(=O)N2c3ccccc3Sc3ccccc32)cc1 | 31.1% |
| CCC(C)NCC(O)Cn1c2ccc(Cl)cc2c2cc(Cl)ccc21 (stereo not given) | -2.71% |
| O=C1CCC(N2C(=O)c3ccccc3C2=O)C(=O)N1 (stereo not given) | 25.6% |
| COc1ccc2c(c1)cc(CNC(=O)c1cc3ccccc3o1)n2CC(=O)O | 24.3% |
